Assay results published in publication PMC5540273 (PLoS ONE, 2017).

Tests used:
Conditions in all cases: concentration: 1 μM,replicates: in singlicate; n = 1
IKK-alpha = system: T1, IKK-alpha
T1 construct: gene CHUK

IKK-beta = system: T2, IKK-beta
T2 construct: gene IKBKB

IKK-epsilon = system: T3, IKK-epsilon
T3 construct: gene IKBKE

INSRR = system: INSRR
INSR = system: INSR
IRAK1 = system: IRAK1
IRAK3 = system: IRAK3
IRAK4 = system: IRAK4
ITK = system: ITK
[1] = system: JAK1(JH1domain-catalytic)
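Also: KINOMEscan kinase panel screen.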

Compound | %Inh (IKK-alpha) | %Inh (IKK-beta) | %Inh (IKK-epsilon) | %Inh (INSRR) | %Inh (INSR) | %Inh (IRAK1) | %Inh (IRAK3) | %Inh (IRAK4) | %Inh (ITK) | %Inh [1]
COC(=O)c1cccc(NC(=O)NC2CCN(c3ccnc(Nc4cc(OC)c(OC)c(OC)c4)n3)C2)c1 (stereo not shown) [GSK1379767] | 0% | 0% | 40% | 0% | 11% | 62% | 79% | 11% | 11% | 9%
CC(=O)Nc1nc2cnc(Nc3cc(NC(=O)c4cccc(CC(C)(C)C#N)c4)ccc3C)nc2s1 | 0% | 1% | 28% | 4% | 16% | 9% | 27% | 8% | 0% | 27%
Cc1cccc2c(-c3ccncc3)c(-c3ccc(F)cc3)nn12.Cl [GW461487] | 0% | 0% | 21% | 0% | 0% | 9% | 0% | 0% | 5% | 8%
COc1cc2ncn(-c3cc(OCC4CCCCC4)c(C(N)=O)s3)c2cc1OC [GSK204559] | 0% | 2% | 0% | 0% | 14% | 0% | 12% | 9% | 13% | 0%
CN(c1cccc(CNc2nc(Nc3ccc4c(c3)CC(=O)N4)ncc2C(F)(F)F)c1)S(C)(=O)=O | 24% | 14% | 19% | 21% | 48% | 48% | 22% | 0% | 26% | 43%
Cn1ccc2ncnc(Oc3ccc(NC(=O)Nc4cccc(C(F)(F)F)c4)c(F)c3)c21 | 44% | 0% | 0% | 6% | 2% | 0% | 0% | 0% | 3% | 11%
COc1cccc(C2=C(Nc3cccc(Cl)c3)C(=O)NC2=O)c1 [SB-341556] | 39% | 47% | 0% | 0% | 13% | 46% | 0% | 52% | 13% | 7%
